# PubChem BioAssay (EPA / NIEHS)
# Several values for one entry are separate records, joined by “and”; a condition that tells them apart may be missing. Identical values can stand only once. Records with an inconclusive call do not appear. Activity calls are given as the source filed them. Rule for the calls: active = hit-call score of the fitted dose curve at least 0.9, where 1 is the maximum; inconclusive = response in the unintended direction; inactive = score below 0.9.
# Target: D(1A) dopamine receptor (Homo sapiens) (UniProt P21728)
# Sequence (P21728 whole entry, looked up): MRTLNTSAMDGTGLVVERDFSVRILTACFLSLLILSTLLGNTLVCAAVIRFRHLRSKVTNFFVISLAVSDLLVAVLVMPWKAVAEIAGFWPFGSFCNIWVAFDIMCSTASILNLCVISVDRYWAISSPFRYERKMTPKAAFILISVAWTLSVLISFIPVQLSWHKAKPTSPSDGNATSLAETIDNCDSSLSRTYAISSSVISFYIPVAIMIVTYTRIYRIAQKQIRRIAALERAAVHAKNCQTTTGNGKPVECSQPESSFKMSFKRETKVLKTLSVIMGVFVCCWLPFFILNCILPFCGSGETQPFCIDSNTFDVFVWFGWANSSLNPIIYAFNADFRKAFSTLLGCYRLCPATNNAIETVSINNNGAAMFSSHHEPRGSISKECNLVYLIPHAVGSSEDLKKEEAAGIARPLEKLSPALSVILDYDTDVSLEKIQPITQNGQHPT
# Test: NVS_GPCR_hDRD1: NovaScreen (NVS) G Protein-Coupled Receptor Assay for human Dopamine Receptor D1 (DRD1) (AID 2283269)
# Procedure: NVS_GPCR_hDRD1 is a biochemical, single-readout assay that uses extracted gene-proteins from HEK293 in a cell-free assay. Measurements were taken 1 hour after chemical dosing in a 96-well plate.NVS_GPCR_hDRD1 is one of one assay component(s) measured or calculated from the NVS_GPCR_hDRD1 assay. It is designed to make measurements of radioligand binding, a form of binding reporter, as detected with scintillation counting signals by Filter-based radiodetection technology.Data from the assay component NVS_GPCR_hDRD1 was analyzed into 1 assay endpoint. This assay endpoint, NVS_GPCR_hDRD1, was analyzed in the positive analysis fitting direction relative to DMSO as the negative control and baseline of activity. Using a type of binding reporter, loss-of-signal activity can be used to understand changes in the binding as they relate to the gene DRD1. Furthermore, this assay endpoint can be referred to as a primary readout, because the performed assay has only produced 1 assay endpoint. To generalize the intended target to other relatable targets, this assay endpoint is annotated to the gpcr intended target family, where the subfamily is rhodopsin-like receptor.
# Binding assays used specific radioligands (tritiated, iodinated) with non-radioactive competitive displacement ligands in agonist or antagonist protocols (as indicated) and various reference compounds and inhibitors to titrate specific binding to receptors and transporters. Most enzyme assays (CYPs, kinases, phosphatases, proteases, HDACs) used recombinant protein and specific substrates (fluorescence mostly, some colorimetric and radioactive) and inhibitors, followed by a biochemical separation of substrate and product. All assays for the biochemical HTS were initially run in duplicate at a single concentration (10 uM for CYP450 assays and 25 uM for all others). […] Each assay was run with positive and negative controls, and concurrent controls on every plate. […]
SMILES,AC50,outcome
CCCCCCCCCCCCCCCC[N+](C)(C)Cc1ccccc1,1.57 µM (active),–
CO[Si](OC)(c1ccccc1)c1ccccc1,45.6 µM (active),–
Nc1ccc(Oc2cccc(Oc3ccc(N)cc3)c2)cc1,–,inactive

# Target: human Neurokinin, NK2 Receptor, TACR2 (gene 6865) (UniProt P21452)
# Sequence (P21452 whole entry, looked up): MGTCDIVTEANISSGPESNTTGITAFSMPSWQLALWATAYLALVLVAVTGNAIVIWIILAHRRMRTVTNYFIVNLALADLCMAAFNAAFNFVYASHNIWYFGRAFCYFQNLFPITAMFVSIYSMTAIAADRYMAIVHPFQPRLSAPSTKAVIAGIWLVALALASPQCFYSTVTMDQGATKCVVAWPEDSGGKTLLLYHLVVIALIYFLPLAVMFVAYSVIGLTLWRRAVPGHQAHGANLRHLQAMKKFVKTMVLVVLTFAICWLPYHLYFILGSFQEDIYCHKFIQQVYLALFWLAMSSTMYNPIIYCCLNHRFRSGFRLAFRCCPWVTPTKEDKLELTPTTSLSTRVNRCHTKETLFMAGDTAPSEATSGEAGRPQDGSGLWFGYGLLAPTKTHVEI
# Test: NVS_GPCR_hNK2: NovaScreen (NVS) G Protein-Coupled Receptor Assay for human Neurokinin, NK2 Receptor (AID 2283278);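 note: actives reduce bound radioligand signal relative to DMSO baseline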
# How it was run: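 CHO-derived membrane protein, radioligand displacement, filter scintillation read at 4 h post-dose. Single-point 25 uM in duplicate, then concentration series for actives; DMSO as negative control.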
SMILES,AC50,outcome
CCCCCCCCCCCCCCCC[N+](C)(C)Cc1ccccc1,2.11 µM (active),–
Nc1ccc([N+](=O)[O-])cc1O,–,inactive
Oc1ccc(Nc2ccccc2)cc1,–,inactive

# Target: human Thromboxane A2 Receptor (TXA2), TBXA2R (gene 6915) (UniProt P21731)
# Sequence (P21731 whole entry, looked up): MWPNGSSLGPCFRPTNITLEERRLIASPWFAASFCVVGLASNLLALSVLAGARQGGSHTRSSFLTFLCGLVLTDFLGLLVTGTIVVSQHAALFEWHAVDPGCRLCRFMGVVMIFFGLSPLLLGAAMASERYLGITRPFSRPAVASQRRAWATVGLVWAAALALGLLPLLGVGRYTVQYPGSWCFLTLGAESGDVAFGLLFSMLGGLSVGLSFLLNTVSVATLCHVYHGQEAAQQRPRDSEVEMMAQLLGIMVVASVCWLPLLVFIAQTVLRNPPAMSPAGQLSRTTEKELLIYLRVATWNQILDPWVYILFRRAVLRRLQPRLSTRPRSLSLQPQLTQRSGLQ
# Test: NVS_GPCR_hTXA2: NovaScreen (NVS) G Protein-Coupled Receptor Assay for human Thromboxane A2 Receptor (TXA2) (AID 2283282);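 note: actives reduce bound radioligand signal relative to DMSO baseline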
# How it was run: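 Screening ran at 25 uM in duplicate, with concentration series for confirmed actives. Each test measures radioligand binding to human platelet protein after 1 h, cell-free, using filter-based scintillation detection of signal loss relative to DMSO.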
SMILES,AC50,outcome
C1COCCN1,6.07 µM (active),–
CCN(CC)c1ccc2c(C)cc(=O)oc2c1,3.01 µM (active),–
Nc1ccc(Oc2cccc(Oc3ccc(N)cc3)c2)cc1,–,inactive

# Target: human Opioid Receptor Mu (Opiate Mu), OPRM1 (gene 4988) (UniProt P35372)
# Sequence (P35372 whole entry, looked up): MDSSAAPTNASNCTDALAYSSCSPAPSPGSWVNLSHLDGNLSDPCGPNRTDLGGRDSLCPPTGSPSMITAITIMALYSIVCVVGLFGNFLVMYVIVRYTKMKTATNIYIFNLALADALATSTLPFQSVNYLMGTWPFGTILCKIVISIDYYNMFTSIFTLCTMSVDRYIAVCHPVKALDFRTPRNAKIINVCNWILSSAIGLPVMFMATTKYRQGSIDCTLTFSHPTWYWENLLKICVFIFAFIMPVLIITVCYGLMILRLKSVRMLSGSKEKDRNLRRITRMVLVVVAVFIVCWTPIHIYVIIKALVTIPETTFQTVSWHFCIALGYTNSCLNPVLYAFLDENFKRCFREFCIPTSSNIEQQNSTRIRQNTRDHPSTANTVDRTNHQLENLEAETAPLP
# Test: NVS_GPCR_hOpiate_mu: NovaScreen (NVS) G Protein-Coupled Receptor Assay for human Opioid Receptor Mu (Opiate Mu) (AID 2283290);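 note: hits lower bound tracer signal versus DMSO meaning displacement of the ligand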
# How it was run: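 Cell-free radioligand binding to membranes from CHO cells expressing the receptor; bound tracer measured by filter-based scintillation counting 2.5 hours after dosing. Loss of signal versus DMSO baseline reflects displacement; primary screen at 25 uM in duplicate, actives followed up in concentration series.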
SMILES,outcome,AC50
C#C[C@]1(O)CC[C@H]2[C@@H]3CCc4cc(OC)ccc4[C@H]3CC[C@@]21C,inactive,–
CCCCCCCCCCCCCCCC[N+](C)(C)Cc1ccccc1,–,1.44 µM (active)
Cc1cc(C)cc(O)c1,inactive,–

# Target: Sodium channel protein type 1 subunit alpha (Rattus norvegicus) (UniProt P04774)
# Test: NVS_IC_rNaCh_site2: NovaScreen (NVS) Ion Channel Assay for rat Sodium Channel, Site 2 (NaCh) (AID 2283322);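 note: hit means loss of radioligand binding signal relative to DMSO so AC50 marks displacement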
# How it was run: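 Membranes: rat forebrain. Format: competitive radioligand displacement, filter separation, scintillation readout, 1 h exposure. Primary screen in duplicate at 25 uM; actives retested in concentration series.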
SMILES,outcome,AC50
C#C[C@]1(O)CC[C@H]2[C@@H]3CCc4cc(OC)ccc4[C@H]3CC[C@@]21C,inactive,–
CCCCCCCCCCCCCCCC[N+](C)(C)Cc1ccccc1,inactive,–
Nc1ccc(Oc2cccc(Oc3ccc(N)cc3)c2)cc1,–,12.1 µM (active)
O[Si](c1ccccc1)(c1ccccc1)c1ccccc1,inactive,–

# Target: rat Thyrotropin Releasing Hormone Receptor (TRH), Trhr (gene 25570) (UniProt Q01717)
# Sequence (Q01717 whole entry, looked up): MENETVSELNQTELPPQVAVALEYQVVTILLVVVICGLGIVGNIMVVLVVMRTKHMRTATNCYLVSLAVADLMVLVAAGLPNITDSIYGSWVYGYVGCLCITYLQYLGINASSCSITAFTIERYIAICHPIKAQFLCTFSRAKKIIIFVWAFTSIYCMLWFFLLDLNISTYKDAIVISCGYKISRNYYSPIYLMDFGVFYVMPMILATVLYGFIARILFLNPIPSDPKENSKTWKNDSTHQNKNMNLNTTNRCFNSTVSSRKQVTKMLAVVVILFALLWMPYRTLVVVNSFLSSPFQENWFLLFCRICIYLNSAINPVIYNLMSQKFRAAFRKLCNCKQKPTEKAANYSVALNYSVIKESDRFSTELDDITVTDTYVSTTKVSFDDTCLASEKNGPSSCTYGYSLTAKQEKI
# Test: NVS_GPCR_rTRH: NovaScreen (NVS) G Protein-Coupled Receptor Assay for rat Thyrotropin Releasing Hormone Receptor (TRH) (AID 2283329);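 note: hit means lower bound tracer signal versus DMSO baseline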
# How it was run: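 Cell-free radioligand binding on rat forebrain membranes; bound tracer measured by filter-based scintillation counting 4 hours after dosing. Loss of signal versus DMSO baseline indicates displacement; primary screen at 25 uM in duplicate, actives then run in concentration series.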
row,SMILES,outcome
1,C#C[C@]1(O)CC[C@H]2[C@@H]3CCc4cc(OC)ccc4[C@H]3CC[C@@]21C,inactive
2,CC(CCl)OP(=O)(OC(C)CCl)OC(C)CCl (centres undefined),inactive
3,CCCCC(CC)COP(=O)(O)OCC(CC)CCCC (centres undefined),inactive
4,CCCCCCOC(=O)c1ccccc1,inactive

# Target: human Peripheral-type Benzodiazepine Receptor (PBR), TSPO (gene 706) (UniProt P30536)
# Sequence (P30536 whole entry, looked up): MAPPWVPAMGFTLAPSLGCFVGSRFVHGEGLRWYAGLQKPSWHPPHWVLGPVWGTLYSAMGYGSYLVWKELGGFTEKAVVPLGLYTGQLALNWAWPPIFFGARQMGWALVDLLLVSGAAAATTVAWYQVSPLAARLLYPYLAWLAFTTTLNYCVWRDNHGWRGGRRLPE
# Test: NVS_MP_hPBR: NovaScreen (NVS) Membrane Protein Assay for human Peripheral-type Benzodiazepine Receptor (PBR) (AID 2283331);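 note: hits reduce radioligand binding relative to DMSO baseline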
# How it was run: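 Scintillation counts of filter-bound radioligand served as read-out after 1 h chemical dosing of human colonic membrane preparations. Activity was scored as signal loss against DMSO; initial duplicates at 25 uM, confirmatory concentration series afterward.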
SMILES,AC50,outcome
CCCCCCCCCCCCCCCC[N+](C)(C)Cc1ccccc1,41.3 µM (active),–
CC(CCl)OP(=O)(OC(C)CCl)OC(C)CCl (centres undefined),23.8 µM (active),–
CC(=O)Nc1ccc(N=Nc2cc(C)ccc2O)cc1,2.21 µM (active),–
CCN(CC)c1ccc2c(C)cc(=O)oc2c1,4.66 µM (active),–
CCCCCCC(C)OC(=O)CCCCC(=O)OC(C)CCCCCC (centres undefined),10.2 µM (active),–
O=C(OCCOCCOCCOC(=O)c1ccccc1)c1ccccc1,9.76 µM (active),–
CCCCOCCOCCOC(=O)CCCCC(=O)OCCOCCOCCCC,–,inactive
CC(C)OC(=O)c1ccccc1C(=O)OC(C)C,11.5 µM (active),–

# Target: rat Peripheral-type Benzodiazepine Receptor (PBR), Tspo (gene 24230) (UniProt P16257)
# Sequence (P16257 whole entry, looked up): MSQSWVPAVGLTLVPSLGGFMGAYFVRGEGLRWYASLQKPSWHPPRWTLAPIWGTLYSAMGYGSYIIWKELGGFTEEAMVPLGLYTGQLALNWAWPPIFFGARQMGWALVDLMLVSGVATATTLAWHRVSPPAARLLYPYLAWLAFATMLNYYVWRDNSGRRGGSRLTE
# Test: NVS_MP_rPBR: NovaScreen (NVS) Membrane Protein Assay for rat Peripheral-type Benzodiazepine Receptor (PBR) (AID 2283335)
# How it was run: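 Rat kidney membranes; radioligand binding with displacement, filter-based scintillation counting, 1 h incubation. Primary screen in duplicate at 25 uM, actives followed in concentration series; loss of binding vs DMSO.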
row,SMILES,AC50
1,CCCCCCCCCCCCCCCC[N+](C)(C)Cc1ccccc1,9.82 µM (active)
2,CC(CCl)OP(=O)(OC(C)CCl)OC(C)CCl (centres undefined),4.23 µM (active) and 14.6 µM (active)
3,CCN(CC)c1ccc2c(C)cc(=O)oc2c1,3.32 µM (active)
4,Nc1ccc(Oc2cccc(Oc3ccc(N)cc3)c2)cc1,13.3 µM (active)
5,CC(Cc1ccc(O)c(O)c1)C(C)Cc1ccc(O)c(O)c1 (centres undefined),6.77 µM (active)
6,CC(C)OC(=O)c1ccccc1C(=O)OC(C)C,9.08 µM (active)
